This is an account of results in PubChem BioAssay AID1851 (National Center for Advancing Translational Sciences (NCATS), 2009).

Where “and” joins values, the source holds several entries; their conditions need not be identical. Equal entries are not always repeated. Screen size: about 16,000 compounds; about 5,100 (32%) were called active. About 25% were inconclusive and are not listed. This is one part of the list. Values without a mark were called inactive. Calls follow the shape of the dose curve; as a rule, active = well fitted curve in the direction sought with a large enough effect; inconclusive = small, poorly fitted or top-dose-only effect, or effect the other way; inactive = no such curve, though single readings can be large or run the other way.
% is scaled to controls: 0 for no effect and ±100 for the full control effect.

The target of this assay is Cytochrome P450 3A4 (Homo sapiens) (UniProt P08684). The assay can be described thus: Cytochrome panel assay with activity outcomes. The conditions noted are these: recombinant CYP, pro-luciferin dealkylation, luminescence, p450-cyp3a4; series mostly up to 57.1 µM.
Sequence of Cytochrome P450 3A4 (Homo sapiens) (P08684 whole entry, looked up): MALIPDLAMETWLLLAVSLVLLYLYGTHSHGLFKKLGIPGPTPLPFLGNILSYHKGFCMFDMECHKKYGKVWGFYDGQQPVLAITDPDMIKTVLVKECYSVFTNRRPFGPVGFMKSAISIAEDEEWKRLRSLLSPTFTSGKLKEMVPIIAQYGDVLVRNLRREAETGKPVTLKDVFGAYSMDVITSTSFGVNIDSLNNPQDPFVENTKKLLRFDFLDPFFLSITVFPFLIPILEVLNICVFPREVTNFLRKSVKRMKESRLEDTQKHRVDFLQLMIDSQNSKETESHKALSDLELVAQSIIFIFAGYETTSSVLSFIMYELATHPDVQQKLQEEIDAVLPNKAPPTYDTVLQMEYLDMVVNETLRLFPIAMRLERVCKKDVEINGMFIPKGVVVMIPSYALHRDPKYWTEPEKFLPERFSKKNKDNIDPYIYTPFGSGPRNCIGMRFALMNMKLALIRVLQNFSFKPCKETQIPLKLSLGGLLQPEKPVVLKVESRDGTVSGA
In the case of `Cc1ccc(C(=O)Nc2ccccc2Oc2ccccc2)cc1[N+](=O)[O-]`, the AC50 entry was “inactive”.
Still for that read-out and setting: the result for `COc1ccc(C(C(=O)NC2CCCCC2)N(C(=O)c2sc(C)nc2C)c2ccc(OC)cc2)cc1` (stereo unspecified) reads 12.6 µM (active).
As for `O=C(O)[C@H](Cc1c[nH]c2ccccc12)N1C(=O)c2ccccc2C1=O`, the activity, negative = inhibition is -3.21% [at 11.4 µM].
Regarding `Nc1nc(-c2cccnc2)cc(-c2cc(-c3cccnc3)nc(N)n2)n1`, the activity, negative = inhibition is -3.62% [at 11.4 µM].
Regarding `O=C(Nc1ccccc1C(=O)Nc1ccc2c(c1)OCO2)c1ccco1`, the AC50 is 1.26 µM (active).
`CS(=O)(=O)Nc1cccc(-c2ccc3ncnc(NCc4cccs4)c3c2)c1`: the AC50 is 3.16 µM (active).
`CN1CCCC[C@@H]1CCN1CCCCC1`: the activity, negative = inhibition is -2.94% [at 11.4 µM].
On to `CC1=NN(c2ccccc2)C(=O)C1C(=O)c1ccc(Cl)cc1` (stereo unspecified), for which the AC50 entry is “inactive”.
Still for that read-out and setting: the result for `CC1CCC(NC(=O)CC(C)(C)Cc2nc3ccccc3c(=O)[nH]2)CC1` (stereo unspecified) reads “inactive”; that for `O=C(NCc1ccco1)c1nc2c(nnn2Cc2cccc(Cl)c2)c(=O)[nH]1`, “inactive”.
Still for that read-out and setting: the result for `O=C(Nc1ccc(-n2nncc2-c2ccco2)cc1)c1ccc(F)cc1` reads 0.708 µM (active); that for `CCCCN1CCC(CCC(=O)c2cc(Cl)c(N)cc2OC)CC1`, “inactive”.
Turning to `COc1ccccc1-c1nccc(NC2CCNCC2)n1`, the AC50 entry was “inactive”.
Regarding `O=C(CSc1ccccc1)Nc1ccc(N2CCN(c3ccccc3)CC2)c(F)c1`, the activity, negative = inhibition was -8.27% [at 11.4 µM].
For the compound `O=C(NCCCN1CCOCC1)c1cc(C(=O)C2CC2)c[nH]1`, the AC50 result was “inactive”.
On to `COc1cc(OC)c(NC(=S)Nc2cccc(C(C)=O)c2)cc1Cl`, for which the AC50 was 5.01 µM (active).
Consider `CC(C)NC[C@H](O)c1ccc2ccccc2c1`, for which the AC50 entry was “inactive”.
Same read-out and setting: the result for `COc1cccc(-c2cc(=O)c3ccccc3o2)c1N` reads 7.94 µM (active); that for `O=S(=O)(Nc1ccc(Cc2ccncc2)cc1)c1ccc(Br)cc1`, 0.355 µM (active).
As for `CN(C)C(=O)c1ccc(-c2cncnc2NCc2cccnc2)cc1`, the AC50 is 5.01 µM (active).
The same measure, in the same setting: the result for `O=c1oc2cc(Oc3c([N+](=O)[O-])cc(C(F)(F)F)cc3[N+](=O)[O-])ccc2c2c1CCCC2` reads 14.1 µM (active).
Regarding `COc1ccc(CNc2ncnc3ccc(-c4ccccc4C#N)cc23)c(OC)c1`, the AC50 was 1 µM (active).
Still for that read-out and setting: the result for `CC(=O)Nc1nnc(CCN2CCCCC2)s1` reads “inactive”; that for `CCCC(=O)Nc1cccc(Oc2nc(C)cc(C)c2C#N)c1`, 14.1 µM (active).
On to `CNC(=O)c1c(I)c(C(=O)NCC(=O)Nc2c(I)c(C(=O)O)c(I)c(C(=O)NCCO)c2I)c(I)c(N(C)C(C)=O)c1I`, for which the AC50 entry was “inactive”.
`CN(C)c1ncc2ncc(=O)n(C)c2n1`: the AC50 result was “inactive”.
Turning to `CCCc1nnc(SCC(=O)N2C(C)CCCC2C)n1CCCOC` (stereo unspecified), the activity, negative = inhibition is 8.82% [at 2.29 µM].
Regarding `C[C@@H](C(=O)Nc1ccc2ccccc2c1)[C@@H]1C[C@@]1(C)[C@@H](NS(=O)(=O)c1ccc(-c2ccccc2)cc1)c1ccccc1`, the AC50 result was “inactive”.
Regarding `COc1cccc(-c2nccc(NCc3ccc(OC)cc3OC)n2)c1`, the AC50 is 3.16 µM (active).
Consider `CCOC(=O)C[n+]1c(C)sc2ccc(OC)cc21`, for which the AC50 is 3.55 µM (active).
In the case of `Cc1noc(C)c1-c1cncnc1NCc1ccccc1`, the concentration at half-maximal activity (AC50) is 2 µM (active).
Take `COc1ccccc1C(c1nnnn1C(C)(C)C)N1CCCc2ccccc21` (stereo unspecified): the AC50 is 10 µM (active).
`COc1ccc(-n2c(=O)c(-c3ccc(F)cc3)nc3cncnc32)cc1`: the AC50 result was “inactive”.
As for `COc1cc2c3cc1Oc1cc(ccc1O)C[C@@H]1c4c(cc(OC)c(O)c4Oc4ccc(cc4)C[C@H]3[N+](C)(C)CC2)CC[N+]1(C)C`, the activity, negative = inhibition was 0.655% [at 11.4 µM].
As to `C=CCn1c(=O)c(C(=O)NCCN(CC)CC)c(O)c2ccccc21`, the AC50 entry was “inactive”.
Same read-out and setting: the result for `COC(=O)c1ccccc1N/C=C1\CCc2c(c(C)nn2-c2ccccn2)C1=O` reads 14.1 µM (active); that for `Cc1ccc(NC(=S)N2CCN(CCN3C(=O)c4cccc5cccc(c45)C3=O)CC2)cc1`, 4.47 µM (active); that for `CCOC(=O)C1=C(N)n2c(s/c(=C/c3ccccc3)c2=O)=C(C(=O)OCC)C1c1ccccc1` (stereo unspecified), “inactive”.
Same read-out and setting: the result for `O=C1CCCN1c1ccc(S(=O)(=O)Oc2cccc(Cl)c2)cc1[N+](=O)[O-]` reads 12.6 µM (active); that for `CN(C)c1ccc(-c2nc(Nc3ccncc3)c3ccccc3n2)cc1`, 7.94 µM (active); that for `COc1ccc2cc(CCNC(=O)C3CC3)c(=O)[nH]c2c1`, “inactive”.
Same read-out and setting: the result for `Oc1ccccc1-c1nnc(-c2ccc(C(F)(F)F)cc2)o1` reads “inactive”.
Turning to `CO[C@@H]1COC(=O)C/C=C\[C@H](C)[C@@H](NS(=O)(=O)c2ccc(C)cc2)COC(=O)C/C=C\[C@@H]1C`, the concentration at half-maximal activity (AC50) was 3.98 µM (active) and 3.16 µM (active).
On to `COc1ccc(-n2ccnc2SCC(=O)Nc2ccccc2)cc1`, for which the concentration at half-maximal activity (AC50) is 11.2 µM (active).
On to `c1ccc(-c2noc(-c3ccc4ccccc4c3)n2)cc1`, for which the AC50 entry is “inactive”.
With `O=C(O)c1ccc(Cc2ccccc2C(=O)O)cc1`, the activity, negative = inhibition was -8.32% [at 11.4 µM].
With `CCN1C(=O)C2(SC(NC(C)=O)=NN2C(C)=O)c2cc(C)ccc21` (stereo unspecified), the AC50 entry was “inactive”.
For the compound `CC(=O)Nc1ccc2c(c1)OCCO2`, the AC50 entry was “inactive”.
With `Cc1cccc2cc(CN(Cc3ccccc3)C(=O)c3cccc(F)c3)c(Cl)nc12`, the AC50 is 8.91 µM (active).
The same measure, in the same setting: the result for `Cn1nc(C(F)(F)F)c(C(=O)Nc2ccc(F)cc2F)c1Sc1cccc(C(F)(F)F)c1` reads 6.31 µM (active); that for `Cc1cccc(CNc2ccnc(-c3cccc(C#N)c3)n2)c1`, 1.26 µM (active).
On the same count and under the same terms, the result for `CN1CCCC2(CCN(S(=O)(=O)c3ccccc3)CC2)C1` reads “inactive”.
Turning to `COc1ccccc1CN1CC[C@@]2(CCCN(C(=O)c3c(C)noc3C)C2)C1`, the AC50 was 1.58 µM (active).
The same measure, in the same setting: the result for `CC(=O)NS(=O)(=O)c1ccc(NC(=S)NC(=O)c2ccco2)cc1` reads “inactive”.
As for `COc1ccccc1-c1cncnc1NCc1cccs1`, the AC50 is 0.398 µM (active).
On the same count and under the same terms, the result for `CC(C(=O)NC1CCCC1)N(C(=O)c1snc(C(N)=O)c1N)c1ccc2c(c1)OCCO2` (stereo unspecified) reads 3.55 µM (active); that for `COc1ncc2nc(-c3cc(F)cc(F)c3)c(=O)n(-c3ccccc3)c2n1`, “inactive”.
On the same count and under the same terms, the result for `C[C@H](N)C(=O)O` reads “inactive”; that for `O=C(Nc1cccc(-c2nc3ncccc3o2)c1)c1sc2cc(Cl)ccc2c1Cl`, “inactive”.
Turning to `O=C(O)c1cccc(CN2CCCCC2)c1`, the activity, negative = inhibition was -0.758% [at 11.4 µM].
As for `CC1CC(C)CN(C(=O)CSc2nnc(CSc3ncccn3)n2C)C1` (stereo unspecified), the activity, negative = inhibition is 3.75% [at 2.29 µM].
Consider `Cc1cnc(CNc2nc(-c3ccc(N(C)C)cc3)nc3ccccc23)cn1`, for which the half-maximal activity concentration (AC50) is 5.01 µM (active).
Same read-out and setting: the result for `CCOC(=O)c1c(NC(=O)/C=C/c2ccc3c(c2)OCO3)sc(C)c1C` reads “inactive”; that for `CC1(C)CCC(NC(=O)[C@H](N)CCC(=O)O)CC1`, “inactive”; that for `CNc1ncncc1-c1ccccc1C(F)(F)F`, 0.794 µM (active).
As to `CC(C)N(CCNC(=O)C1CCN(S(=O)(=O)N2CCOCC2)CC1)Cc1ccccc1`, the AC50 entry is “inactive”.
As for `COCCn1c(=O)c(-c2ccc(Cl)cc2)nc2cnc(OC)nc21`, the AC50 was 7.94 µM (active).
The same measure, in the same setting: the result for `CCN(CC)C(=O)Cn1cc(/C=C(\C#N)C(=O)N2CCN(c3ccccc3)CC2)c2ccccc21` reads 0.891 µM (active); that for `CCOC(=O)c1cc(-c2ccccc2)sc1NC(=O)c1ccc(OC)cc1`, “inactive”.
Regarding `CC(=O)OC[C@@H]1O[C@@H](O/N=C2/C[C@@H](O)[C@@H](O)[C@@H]3[C@@H]4C(=O)N(Cc5ccc6c(c5)OCO6)C(=O)[C@H]4CC[C@H]23)[C@H](OC(C)=O)[C@H](OC(C)=O)[C@@H]1OC(C)=O`, the concentration at half-maximal activity (AC50) was 5.01 µM (active).
Consider `Cc1ccc(N(Cc2ccccc2)Cc2ccccc2)cc1`, for which the activity, negative = inhibition was -22.6% [at 11.4 µM].
Regarding `CC(C)CO/N=C1/C[C@@H](O)[C@@H](O)[C@@H]2[C@@H]3C(=O)N(Cc4ccc5c(c4)OCO5)C(=O)[C@H]3CC[C@H]12`, the AC50 is 1 µM (active).
As to `O=C(Nc1nnc(-c2ccc(Cl)cc2)o1)Nc1ccccc1Cl`, the activity, negative = inhibition was -3.31% [at 2.29 µM].
With `Cn1ncc([N+](=O)[O-])c1C(=O)N1CCOCC1`, the activity, negative = inhibition was -9.46% [at 2.29 µM].
Turning to `O=C1Nc2ccccc2C(O)(C(=O)NCc2ccc3c(c2)OCO3)N1c1ccc(Cl)c(Cl)c1` (stereo unspecified), the AC50 is 0.126 µM (active).
Still for that read-out and setting: the result for `Cn1c(=O)c(-c2cccs2)nc2cncnc21` reads 7.94 µM (active); that for `COCCn1c(=O)c(-c2ccc(OC)cc2)nc2cnc(N3CCOCC3)nc21`, “inactive”; that for `CCCCSc1nnc(-c2ccc(C)cc2)n1C`, “inactive”.
The same measure, in the same setting: the result for `CCN(CCCNC(=O)C1CCN(S(=O)(=O)CC)CC1)c1cccc(C)c1` reads 11.2 µM (active).
For `CCN1C(=O)[C@H]2[C@H]3[C@H](O)[C@H](O)C/C(=N/OC[C@@H](O)COCc4ccco4)[C@H]3CC[C@@H]2C1=O`, the activity, negative = inhibition is -17.6% [at 11.4 µM].
On the same count and under the same terms, the result for `Cc1ccc(-n2ccnc2SCC(=O)N(CC(C)C)C2CCS(=O)(=O)C2)c(C)c1` (stereo unspecified) reads -16.9% [at 2.29 µM].
With `Cc1ccc(OCC(=O)Nn2cnc3ccccc32)cc1`, the AC50 is 7.94 µM (active).
For the compound `O=S(Cc1ccc(Br)cc1)Cc1nnc(SCc2ccc(Cl)cc2)n1-c1ccccc1` (stereo unspecified), the AC50 is 7.08 µM (active).
On the same count and under the same terms, the result for `COc1cc(CC(=O)OC2CCOC2=O)cc(OC)c1OC` (stereo unspecified) reads “inactive”.
For the compound `CCOC(OCC)P(=O)(O)CCCNCc1ccc(Cl)c(Cl)c1`, the AC50 result was “inactive”.
On the same count and under the same terms, the result for `Cc1cnc(CNc2ncnc3ccc(-c4cccc(C#N)c4)cc23)cn1` reads 3.16 µM (active); that for `COc1ccc(C2C(C(=O)N3CCN(C)CC3)c3ccccc3C(=O)N2C2CCCCC2)cc1` (stereo unspecified), 5.01 µM (active).
As to `CN(C)C(=O)c1ccc(-c2cncnc2NC2CCNCC2)cc1`, the AC50 result was “inactive”.
In the case of `COc1ccccc1NS(=O)(=O)c1cccc(C(=O)OCC(=O)Nc2cc(C)on2)c1`, the concentration at half-maximal activity (AC50) was 7.08 µM (active).
As for `CCOC(=O)c1ccc(S(=O)(=O)N2CCN(C)CC2)cc1`, the AC50 result is “inactive”.
The same measure, in the same setting: the result for `FC(F)(F)c1cnc(N2CCC(=NOCc3ccc(Cl)cc3)CC2)c(Cl)c1` reads “inactive”.
Same read-out and setting: the result for `COc1ccc(COC(=O)N/N=C2/C[C@@H](O)[C@@H](O)[C@@H]3[C@@H]4C(=O)N(c5cccc(Oc6ccccc6)c5)C(=O)[C@H]4CC[C@H]23)cc1` reads 3.16 µM (active); that for `CCC1(O)c2ccccc2-c2ncccc21` (stereo unspecified), “inactive”.
Same read-out and setting: the result for `O=C(Cn1nnc2ccccc21)N/N=C\C=C\c1ccccc1` reads “inactive”.
`O=C(NCCCN1CCN(c2cccc(Cl)c2)CC1)C1CCC(=O)N1Cc1ccccc1Cl` (stereo unspecified): the activity, negative = inhibition was -7.41% [at 2.29 µM].
Turning to `C/C(=N/O)c1ccc2cc(Br)c3ccccc3c2c1`, the activity, negative = inhibition was -23.8% [at 11.4 µM].
Turning to `COc1ccc(N(C(=O)Cn2nnc3ccccc32)C2(C(=O)NC3CCCC3)CCCCC2)cc1`, the AC50 was 2 µM (active).
The same measure, in the same setting: the result for `NS(=O)(=O)c1cc2c(cc1Cl)N[C@@H](C(Cl)Cl)NS2(=O)=O` reads “inactive”.
Take `Cn1c(=O)c2c(ncn2CC(COCc2ccccc2Cl)OCc2ccccc2Cl)n(C)c1=O` (stereo unspecified): the AC50 is 7.94 µM (active).
The same measure, in the same setting: the result for `O=C(c1ccncc1)N1CCC2(CC1)CN(c1cccc(-c3ccccc3)c1)C2` reads 7.94 µM (active); that for `COc1ncc2ncc(=O)n(C)c2n1`, “inactive”.
